# Sampled rows, rich in hits. Any-hit rate of the full collection: about 27%.
# CYP2C9 activ – CYP2C9 (human) activation; activation factor at 5 µM; recombinant CYP2C9, luciferin-H conversion, luminescence; hits give high values; factor 1 = untreated enzyme, 0 = blocked; AID 1024; 96,000 tested, 1.4% active;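 active means activation factor of 2 or more for CYP2C9 at a 5 µM dose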
# CYP2C9 inhib – human CYP2C9 inhibition. 96,000 tested, 20% active. inhibition, % at 5 µM. CYP2C9 Supersomes, luciferin-H conversion, luminescence. AID 777. P11712;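 active means blocking of liver enzyme CYP2C9 beyond about 50% at 5 µM, limit read from the data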
# CYP2C19 act – cytochrome P450 2C19 (human) activation | recombinant CYP2C19, luciferin-H EGE luminescence; hits give high values; 0 = fully inhibited enzyme, 1 = untreated enzyme | activation factor at 5 µM | 96,000 tested, under 10 active | AID 1025;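 active means activation factor of at least 2 at 5 µM in the primary screen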
# Target sequence (P33261 whole entry, looked up): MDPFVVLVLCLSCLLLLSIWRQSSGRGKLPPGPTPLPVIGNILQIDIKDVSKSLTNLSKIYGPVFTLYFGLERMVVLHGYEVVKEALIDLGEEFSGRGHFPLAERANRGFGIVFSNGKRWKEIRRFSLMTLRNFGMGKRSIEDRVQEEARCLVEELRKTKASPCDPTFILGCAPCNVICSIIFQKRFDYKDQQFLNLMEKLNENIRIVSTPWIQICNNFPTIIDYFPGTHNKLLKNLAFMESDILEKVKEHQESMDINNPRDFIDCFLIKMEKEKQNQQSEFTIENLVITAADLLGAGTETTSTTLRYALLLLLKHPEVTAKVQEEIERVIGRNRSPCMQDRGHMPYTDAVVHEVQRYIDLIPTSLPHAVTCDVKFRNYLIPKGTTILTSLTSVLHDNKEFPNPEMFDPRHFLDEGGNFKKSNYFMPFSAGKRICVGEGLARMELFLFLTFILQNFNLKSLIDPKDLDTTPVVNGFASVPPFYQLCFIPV
# EphB4 antag – antagonists of human EphB4-ephrin-B2 interaction; P54760; inhibition, % at 7 µM; EphB4 LBD / TNYL-RAW-Alexa532 peptide, fluorescence polarization; 97,000 tested, 0.15% active;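 active means inhibition above the screen-wide mean inhibition plus 3 SD, cut at about 15% in these data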
# CYP2C19 inhib – blocks human cytochrome P450 2C19; inhibition, % at 5 µM; AID 778; 96,000 tested, 21% active; CYP2C19 Supersomes, luciferin-H EGE luminescence, 30 min; P33261;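 active means CYP2C19 inhibition above a set limit at 5 µM in the primary screen, cut at about 50% in these data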
# A number is an active result; 0 = inactive; - = not tested or not shown.
SMILES,CYP2C9 activ,CYP2C9 inhib,CYP2C19 act,EphB4 antag,CYP2C19 inhib
Cc1ccc(SCc2[nH]nc3c2C(c2ccco2)C(C#N)=C(N)O3)cc1 (stereo not given),0,0,0,0,0
CSc1ccccc1-n1nnnc1SCC(=O)Nc1ccccc1C,3.3,0,0,0,87.0
CCc1nnc(NC(=O)CC(CN(C)S(=O)(=O)c2ccccc2)c2ccccc2)s1 (stereo not given),0,0,0,0,0
CCc1nnc(NC(=O)CSc2nnc3c4ccccc4n(C)c3n2)s1,0,58,0,-,0
Cc1cnc(NC(=O)CSc2ncc(-c3ccccc3)n2Cc2ccco2)s1,0,73,0,0,0
CCc1ccc(CCC(=O)Nc2nnc(C)s2)o1,0,0,0,0,0
COc1cc(NS(=O)(=O)c2ccc(OC)c(OC)c2)cc(OC)c1,0,74,0,0,100
COC(=O)CNc1c(-c2ccccc2)nc2ccc(Br)cn12,0,76.8,0,0,69.4
COc1cccc(Nc2cc(N3CCOCC3)c3nonc3c2[N+](=O)[O-])c1,0,0,0,0,0
NC(=O)c1nsc(C(=O)N(CC(=O)NCc2ccc3c(c2)OCO3)C2CCCCC2)c1N,0,0,0,0,86.4
CCOc1ccc(C(=O)N2CCCCCC2)cc1,0,0,0,0,0
CCCc1c(C(=O)OCC)[nH]c2c1C(=O)CCC2,0,0,0,0,0
O=C1C2C3C=CC(C3)C2C(=O)N1CCCO (stereo not given),-,-,-,0,-
C=CCc1ccc(OCC(O)COc2ccc(CC=C)cc2OC)c(OC)c1,0,93,0,0,97
COc1ccc(N=C2SC(C(=O)O)CC(=O)N2Cc2ccc(OC)c(OC)c2)cc1 (stereo not given),0,0,0,0,0
CCOC(=O)N1CCN(C(=O)CSc2nc3ccccc3c(=O)n2-c2ccccc2)CC1,0,98,0,0,56
Cc1nnc(SCC(=O)Nc2c(Cl)cccc2Cl)[nH]c1=O,0,62,0,0,0
COc1ccccc1NC(=O)CN(C)S(=O)(=O)c1ccc(F)cc1,2.3,0,0,0,56
CCN(CC)S(=O)(=O)c1ccc(Cl)c(C(=O)NC2CCCC2)c1,0,0,0,0,0
CCCCn1c(SCC(=O)c2ccc(OCC)cc2)nc2cc(S(N)(=O)=O)ccc21,0,0,0,0,0
CC(=O)c1cc(C(c2csc(C(C)=O)c2)c2csc(C(C)=O)c2)cs1,-,-,-,0,-
Cn1c(=O)c2c(ncn2CCCc2ccccc2)n(C)c1=O,0,0,0,0,0
O=S(=O)(c1cccc(-c2csc(-c3cccnc3)n2)c1)N1CCCCC1,0,93.7,0,0,94.0
Cc1occc1C(=O)Nc1cccc(C(=O)NCc2ccccc2)c1,0,93,0,0,68
CCOc1ccc(OCC)c(NC(=O)C2CCCN(c3nc(C)cc(C)n3)C2)c1 (stereo not given),0,75.9,0,-,73.2
SMILES,CYP2C9 activ,CYP2C9 inhib,CYP2C19 act,EphB4 antag,CYP2C19 inhib
COC(=O)C1=C(C)Nc2c(c(=O)n(C)c(=O)n2C)C1c1cccnc1 (stereo not given),-,-,-,0,-
O=S(=O)(N/N=C1/CCCc2ccccc21)c1ccc(Br)cc1,-,-,-,0,-
CCc1nc(C)cn1S(=O)(=O)c1cc(C)c(OC)c(C)c1C,0,0,0,0,61.8
CN=C1S/C(=C\c2ccc(N3CCOCC3)c(F)c2)C(=O)N1C,0,0,0,0,0
O=C(N/N=C/c1ccc(F)cc1)c1cc(-c2ccco2)nc2ccccc12,0,0,0,0,0
COc1ccc(C2C3=C(CC(C)(C)CC3=O)Oc3ncn(CCCn4ccnc4)c(=N)c32)cc1 (stereo not given),0,77.7,0,0,0
CCc1nc(C)cn1S(=O)(=O)c1ccc(Cl)c(Cl)c1Cl,0,59.6,0,0,94.9
OC1CCN(Cc2cccc(Oc3ccccc3)c2)CC1,0,0,0,-,0
CCOC(=O)c1[nH]c(C)c(C(=O)N2CCN(c3ccccc3)CC2)c1C,0,55,0,0,0
CCc1nnc(NC(=O)CN2C(=O)c3ccccc3S2(=O)=O)s1,0,0,0,0,0
O=C(Nc1ccc(N2CCOCC2)c(Cl)c1)c1ccc(Br)o1,0,51,0,0,58
O=C(O)CSc1nnnn1-c1ccccc1,0,0,0,0,0
CSc1ccc(S(=O)(=O)Nc2ccc3c(c2)OCCO3)cc1,0,0,0,-,68
COc1ccccc1N1CCN(C(=O)CN(c2ccc(C)c(C)c2)S(C)(=O)=O)CC1,0,0,0,0,0
Cc1cc(NC(=O)CSc2n[nH]c(-c3cccs3)n2)no1,0,0,0,0,0
O=C(c1ccco1)N1CCN(C(=O)c2oc(=O)c3ccccc3c2-c2ccccc2)CC1,0,59.9,0,0,0
Cc1nc2scc(-c3cccs3)c2c(=O)n1-n1cccc1,0,58,0,0,53
C=CCn1c(N)c(C(=O)OC(C)(C)C)c2nc3ccccc3nc21,0,77,0,0,63
CC(=O)N1CCc2cc(S(=O)(=O)NC(CC(C)C)C(=O)Nc3ccc4c(c3)OCCO4)ccc21 (stereo not given),0,59,0,-,0
CCN(CC)S(=O)(=O)c1cccc(S(=O)(=O)N2CCCCC2)c1,0,53.3,0,0,0
COc1cccc(-c2nnc(SCc3cccnc3)o2)c1,0,0,0,-,0
O=C(Nc1ccc2c(c1)OCO2)C1CCN(Cc2cnn(-c3ccccc3)c2-n2cccc2)CC1,0,69,0,0,0
CCN(CC)S(=O)(=O)c1ccc(NC(=O)CSc2nnc(-c3ccc(F)cc3)o2)cc1,0,0,0,0,0
O=[N+]([O-])c1cccnc1N1CCC(c2cc(-c3ccc(Cl)cc3)n[nH]2)CC1,0,0,0,0,0
CCC1C(=O)N=C(SCC(=O)Nc2ccccc2)NC1=O (stereo not given),-,-,-,0,-
SMILES,CYP2C9 activ,CYP2C9 inhib,CYP2C19 act,EphB4 antag,CYP2C19 inhib
O=C(CCn1c(=O)oc2ccccc21)NCCCN1CCN(c2ccc(F)cc2)CC1,0,0,0,0,0
CN(c1ccccc1)C(c1ccc(F)cc1)c1nnnn1CC1CCCO1 (stereo not given),0,0,0,0,0
CC(C)(C)c1[nH]nc2c1C(c1ccncc1)C(C#N)=C(N)O2 (stereo not given),0,72,0,0,60
O=C1CN(C(=O)COC(=O)COc2ccc3c(c2)CCC3)c2ccccc2N1,0,0,0,0,0
COc1ccc(/C=N/NC(=O)C2CCN(c3ncc(C(F)(F)F)cc3Cl)CC2)cc1,0,0,0,0,0
CN(Cc1ccccc1)c1nc2c(c(=O)n(C)c(=O)n2C)n1CCCc1ccccc1,0,97,0,0,88
COC(=O)c1nnn(CC(=O)Nc2cc(Cl)ccc2C)c1C(=O)OC,0,54.3,0,0,55.4
N#Cc1c(C(F)(F)F)cc(-c2ccccc2)nc1SCC(=O)Nc1sc2c(c1C#N)CCC2,0,71.2,0,0,0
O=C1C2C3C=CC(C3)C2C(=O)N1Cc1cccnc1 (stereo not given),0,0,0,0,0
Cc1cc(C)nc(NC2=NCCN2C(=O)Nc2ccc(Cl)c(Cl)c2)n1,-,-,-,0,-
COc1cccc(COc2ccccc2C2Nc3ccc(Br)cc3C(=O)N2NC(=O)c2ccncc2)c1 (stereo not given),0,84.8,0,0,68.9
Cc1cc(C(=O)NCc2cccs2)cs1,0,0,0,0,73.2
O=C(c1ccc2c(=O)n(Cc3ccco3)c(=S)[nH]c2c1)N1CCN(c2ccccc2)CC1,0,0,0,0,0
CC(C)C(c1nnnn1C1CCCC1)N1CCCc2ccccc21 (stereo not given),-,-,-,0,-

# Bioassay records deposited in PubChem by several laboratories.
